Test results from PubChem BioAssay AID463173 (ICCB-Longwood Screening Facility, Harvard Medical School, 2010).
About 4,300 (8.3%) of roughly 52,000 compounds were called active. No stated cut-off is given here; in the data, active means survival mostly below about 52% (no sharp cut-off); inactive means mostly above about 56%. Shown is part of a subset that was picked to be rich in actives.

Each compound was assayed on DeltatarO mutant (assay: S. aureus survival, RN4220 and DeltatarO strains – OD600, teichoic acid synthesis inhibitors, primary screen (AID 463173)). Conditions: S. aureus RN4220 wild type/DeltatarO growth, OD600, 18 h, stronger effect = lower value, screened at 18.75 µg/mL (by protocol).

Row | Compound | survival
1 | Cc1ccc(-c2nc(S(=O)(=O)c3ccccc3)c(N3CCN(c4ccccc4)CC3)o2)cc1 | 102% (inactive)
2 | COc1ccc(NC(=O)C2CCN(c3nc4ccccc4[nH]3)CC2)cc1OC | 66% (inactive)
3 | CCc1ccc(-c2nc(CS(=O)CC(=O)NCCc3ccc(C)cc3)c(C)o2)cc1 (stereo not given) | 89% (inactive)
4 | CCc1ccc(NC(=O)C2CCCN(S(=O)(=O)c3cccc4cccnc34)C2)cc1 (stereo not given) | 58% (active)
5 | Cc1c(Cl)cccc1NC(=O)CC(c1cccs1)N1Cc2ccccc2C1=O (stereo not given) | 32% (active)
6 | COc1ccccc1NC(=O)CSc1nc2ccccc2c(=O)n1CCC(=O)NC1CCCCC1 | 89% (inactive)
7 | Cc1oc(-c2ccc(C(=O)N(C)Cc3ccccc3)cc2)nc1CN1CCc2ccccc21 | 119% (inactive)
8 | CCOc1ccc(C2c3[nH]c4ccccc4c3CCN2C(=O)CCc2ccccc2)cc1 (stereo not given) | 116% (inactive)
9 | COc1cc2ccccc2cc1C(=O)Nc1cccc(-c2nc3cc(C)c(C)cc3o2)c1 | 41% (active)
10 | CCCCOc1cccc(C2c3c(-c4cc(C)ccc4O)n[nH]c3C(=O)N2CCOC)c1 (stereo not given) | 10% (active)
11 | COc1ccc(N(C)C(=O)c2cc3c(s2)-c2ccccc2OC3)cc1 | -2% (active)
12 | Cc1ccc2c(=O)cc(C(=O)Nc3c(C(=O)c4ccccc4)oc4ccccc34)oc2c1 | 76% (inactive)
13 | CCOC(=O)c1ccc(NC(=O)CC2C(=O)N(c3ccc(F)cc3)C(=O)N2Cc2cccnc2)cc1 (stereo not given) | 95% (inactive)
14 | N#Cc1nc(-c2ccc(COc3ccc(Cl)cc3)o2)oc1N1CCCCC1 | 49% (inactive)
15 | CCC(C)NC(=O)Cn1c(=O)n(Cc2ccc(C(=O)NCc3ccccc3OC)cc2)c(=O)c2ccccc21 (stereo not given) | 84% (inactive)
16 | CCOC(=O)C1=C(CN2CCN(c3cccc(OC)c3)CC2)NC(=O)NC1c1ccc(OC)cc1 (stereo not given) | 88% (inactive)
17 | COc1ccccc1CNC(=O)c1c2c(nc3ccccc13)C(=O)N(C1CCCCC1)C2 | 99% (inactive)
18 | CCOC(=O)c1cnc2cc(-c3ccc(Cl)cc3)nn2c1-c1ccccc1 | 68% (inactive)
19 | CN1CCN(C(=O)C(=O)Nc2c3c(nn2-c2ccc(Cl)cc2)CSC3)CC1 | 72% (inactive)
20 | Cc1ccc(S(=O)(=O)NCCSc2nnnn2-c2ccccc2)cc1 | 71% (inactive)

Row | Compound | survival
21 | O=S(=O)(Nc1ccc(Cl)cc1)c1cccc(S(=O)(=O)c2ccc(Cl)c(Cl)c2)c1 | 37% (active)
22 | COc1ccccc1Nc1nc(-c2ccccc2F)nc2ccccc12 | 73% (inactive)
23 | CCN(c1ccccc1C)S(=O)(=O)c1nnc(NC(=O)c2ccco2)s1 | 41% (active)
24 | Cc1oc2c(C)c3oc(=O)c(CCC(=O)N4CCCCC4)c(C)c3cc2c1C | 89% (inactive)
25 | COc1cccc(N2CCN(C(=O)C3CCC(CNS(=O)(=O)c4ccc(Br)s4)CC3)CC2)c1 (stereo not given) | 78% (inactive)
26 | O=C(NCc1cccs1)c1ccc(Cn2c(SCc3ccc(F)cc3)nc3cccnc32)cc1 | 84% (inactive)
27 | CCc1ccc(OCC(=O)Nc2ccc3c(c2)c2ccccc2n3CC)c(Br)c1 | 6% (active)
28 | O=C(CSc1nc2c(c(=O)[nH]1)CCCC2)Nc1cccc(O)c1 | 68% (inactive)
29 | CCOC(=O)c1c(C)[nH]c(CCC(=O)NCc2ccccc2Cl)c1C | 98% (inactive)
30 | CCOc1ccc(NC(=O)C(=O)NCCc2csc(-c3ccc(F)cc3)n2)cc1 | 82% (inactive)
31 | COc1ccccc1NC(=O)c1ccc(COc2ccc(C)c(C)c2)o1 | 1% (active)
32 | COc1ccc(CCNC(=O)CCCn2c(=O)c3ccccc3n(Cc3ccccc3C)c2=O)cc1OC | 85% (inactive)
33 | COc1ccc(C(=O)/C=C\Nc2ccc(S(=O)(=O)N=C(N)N)cc2)cc1OC | 76% (inactive)
34 | CC(=O)c1ccc(N2CCN(S(=O)(=O)c3ccc4[nH]c5c(c4c3)CCCC5)CC2)cc1 | 64% (inactive)
35 | O=C(Cn1cnc2nc3c(cc2c1=O)CCCC3)Nc1ccc(F)cc1Cl | 88% (inactive)
36 | O=C(Nc1cc2c(cc1C(=O)c1ccccc1)OCCO2)c1ccc(Br)cc1 | 82% (inactive)
37 | CCOCCCNC(=O)c1ccc(-n2c(-c3ccccc3)cc3c2CCCCC3)cc1 | 49% (inactive)
38 | Cc1ccc2cc(CN(CC3CCCO3)C(=O)C3CCC3)c3nnnn3c2c1 (stereo not given) | 95% (inactive)
39 | COc1ccc(C(=O)N2c3ccccc3C(C)(c3ccc(Cl)cc3)CC2(C)C)cc1 (stereo not given) | 11% (active)
40 | COC(=O)c1c(NC(=O)COc2cc(C)ccc2C(C)C)sc2c1CCC(C)C2 (stereo not given) | 61% (inactive)

Row | Compound | survival
41 | Cc1ccc(-c2cn3c(n2)sc2cc(C(=O)NCCCc4ccccc4)ccc23)cc1 | 72% (inactive)
42 | O=C(c1ccco1)c1cn(CCOc2ccc(Cl)cc2)c2ccccc12 | 78% (inactive)
43 | CC(SC(=S)N1CCCCCC1)C(=O)O (stereo not given) | 90% (inactive)
44 | Cc1nc2nc(SCC(=O)NCc3ccccc3)nn2c(C)c1Cc1ccccc1Cl | 147% (inactive)
45 | COc1ccc(CC(C(=O)O)c2ccccc2)cc1 (stereo not given) | 65% (inactive)
46 | COCCNC(=O)C(=O)NCC(c1cccnc1)N1CCN(c2ccccc2)CC1 (stereo not given) | 54% (active)
47 | Oc1c(C(c2ccccc2F)N2CCOCC2)sc2nc(-c3ccco3)nn12 (stereo not given) | 80% (inactive)
48 | COc1ccccc1CNc1nc2ccccc2c2nc(-c3cccnc3)nn12 | 48% (active)
49 | COc1ccccc1-c1nnc(C2CCN(S(=O)(=O)c3ccccc3)CC2)o1 | 84% (inactive)
50 | Cc1cn(C)c(CC(=O)NCc2ccc(Cl)cc2)c1C(=O)O | 102% (inactive)
51 | Cc1onc(-c2c(F)cccc2Cl)c1C(=O)Nc1ccc(OC(C)C)cc1 | 62% (inactive)
52 | Cc1ccc(NC(=O)CCCc2nc(-c3ccco3)no2)cc1Cl | 80% (inactive)
53 | O=C(Cn1cc(SCc2ccc(Br)cc2)c2ccccc21)N1CCCCC1 | 80% (inactive)
54 | CCN(CC)C(=O)Cn1c(=O)n(-c2ccc(Cl)c(Cl)c2)c(=O)c2c(C)c(C(=O)N(CC)CC)sc21 | 83% (inactive)
55 | N#C/C(=C\c1ccc(Cl)cc1Cl)c1nc(-c2cccc(Cl)c2)cs1 | 79% (inactive)
56 | Cc1cc(C)cc(OCC(=O)NC(Cc2c[nH]c3ccccc23)C(=O)O)c1 (stereo not given) | 51% (inactive)
57 | CN(C)c1ccc(CNC(=O)CCC(=O)N2Cc3ccccc3Oc3ncccc32)cc1 | 83% (inactive)
58 | Cc1ccc(C)c(Cn2c(=O)n(CCc3ccccc3)c(=O)c3c(C)c(C)sc32)c1 | 112% (inactive)
59 | CCCCSCCCNC(=O)c1c[nH]c2ccc(S(=O)(=O)Nc3cccc(OC)c3)cc2c1=O | 90% (inactive)
60 | CCCCC(=O)Nc1ccc2nc(SCC(=O)N3CCOCC3)sc2c1 | 87% (inactive)
